# What was measured:
# Test in all cases: PBM binding z-score (relative to random genomic background probes); higher = stronger binding; sequences stand for … in GC…GCGATTGACAGCGTAGAATGAAGG
# [1] = tested on: FXR:RXRa (NR concentration 270 nM, RXRa partner concentration 90 nM)
# Method in brief: (§1)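 Custom Agilent 4×180K protein-binding microarrays carried double-stranded probes, each with a 34-nt variable region. These regions held direct-repeat seeds, single-nucleotide variants, half-site ablations and random human genomic background sequences. Ligand-free nuclear receptor dimers were incubated on the arrays for 1 h, antibodies against each partner (one per run) detected binding, and scanned fluorescence was regression-normalized. Binding z-scores take the random background probes as reference.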
# [2] = tested on: LXRa:RXRa (NR concentration 270 nM, RXRa partner concentration 90 nM)
# Method in brief: as §1
# [3] = tested on: LXRa homodimer (NR concentration 270 nM)
# Method in brief: as §1
# [4] = tested on: LXRb:RXRa (NR concentration 270 nM, RXRa partner concentration 90 nM)
# Method in brief: as §1
# [5] = tested on: LXRb homodimer (NR concentration 270 nM)
# Method in brief: as §1
# [6] = tested on: PPARg:RXRa (NR concentration 180 nM, RXRa partner concentration 90 nM)
# Method in brief: as §1
# [7] = tested on: PPARg:RXRa 270nM:90nM, anti-RXR (NR concentration 270 nM, RXRa partner concentration 90 nM)
# Method in brief: as §1
# [8] = tested on: PPARg:RXRa 30nM:10nM, anti-RXR (NR concentration 30 nM, RXRa partner concentration 10 nM)
# Method in brief: as §1
# [9] = tested on: PPARg:RXRa 90nM:30nM, anti-RXR (NR concentration 90 nM, RXRa partner concentration 30 nM)
# Method in brief: as §1
# [10] = tested on: PPARg:RXRa DBDmut IVT, anti-RXR (DBD mutation: RXRa K156A/R161A, NR concentration 270 nM, RXRa partner concentration 90 nM)
# Method in brief: as §1
# [11] = tested on: PPARg:RXRa IVT, anti-PPARg (NR concentration 270 nM, RXRa partner concentration 90 nM)
# Method in brief: as §1
# [12] = tested on: PPARg DBDmut:RXRa IVT, anti-PPARg (DBD mutation: PPARg1 K132A/R137A, NR concentration 270 nM, RXRa partner concentration 90 nM)
# Method in brief: as §1
# [13] = tested on: PPARg DBDmut IVT, anti-PPARg (DBD mutation: PPARg1 K132A/R137A, NR concentration 270 nM)
# Method in brief: as §1
# [14] = tested on: PPARg homodimer (NR concentration 180 nM)
# Method in brief: as §1
# [15] = tested on: PXR:RXRa (NR concentration 270 nM, RXRa partner concentration 90 nM)
# Method in brief: as §1
# [16] = tested on: PXR homodimer (NR concentration 270 nM)
# Method in brief: as §1
# [17] = tested on: RARa:RXR (NR concentration 270 nM, RXRa partner concentration 90 nM)
# Method in brief: as §1
# [18] = tested on: RARa homodimer (NR concentration 270 nM)
# Method in brief: as §1
# [19] = tested on: RARb:RXRa (NR concentration 270 nM, RXRa partner concentration 90 nM)
# Method in brief: as §1
Sequence,PBM binding z-score [1],PBM binding z-score [2],PBM binding z-score [3],PBM binding z-score [4],PBM binding z-score [5],PBM binding z-score [6],PBM binding z-score [7],PBM binding z-score [8],PBM binding z-score [9],PBM binding z-score [10],PBM binding z-score [11],PBM binding z-score [12],PBM binding z-score [13],PBM binding z-score [14],PBM binding z-score [15],PBM binding z-score [16],PBM binding z-score [17],PBM binding z-score [18],PBM binding z-score [19]
CCTAGCAGGCCACGGTCACTCAAGCATTTCGCTT,0.26,0.128,-0.0188,0.0634,-0.369,0.0164,0.322,-0.777,-0.122,2.28,1.83,-0.92,-1.29,0.115,-0.147,-0.385,0.307,-0.0441,1.95
TCTCGGAGGACACGAAAAGTCAGAGCTCGACATC,0.557,0.0964,-0.301,-0.0523,-0.795,0.122,1.13,2.15,1.59,1.7,0.139,-0.679,-0.502,0.0166,-0.0938,-0.142,0.141,-0.037,1.72
TAGCCTAGGTCATTCAGGGGCCAGTATGGAAAGC,4.71,3.88,0.839,2.81,1.22,2.1,2.25,0.204,1.74,1.58,2.93,0.514,-0.26,2.13,2.46,-0.398,3.77,0.0659,4.11
TAGCCTAGGTCATGCGGGCCAGTATAGTGTCGGC,3.95,3.16,0.141,1.55,-0.409,1.98,2.32,-0.028,1.01,1.77,2.76,-0.107,-0.0866,0.667,1.37,-0.724,2.44,-0.846,3.66
CCTACTGGGCGATTCAGAGGTCATTGATCATATG,2.02,3.68,6.2,3.09,-0.0527,0.564,1.87,0.13,0.99,1.07,1.23,-1.35,-0.572,1.38,4.37,1.7,4.25,0.31,2.53
CAAACTAGGTCACCGTAAGGTCAAAGTCCGCATG,6.58,6.1,5.47,5.55,1.46,9.41,7.89,5.84,7.64,8.08,9.03,2.73,1.86,6.09,6.21,2.62,7.31,1.95,5.57
TATACAGGGTCTAAGGCCAGAGTACGAATGTCGA,0.41,0.239,0.14,0.157,0.936,1.09,1.86,0.951,1.51,-0.0368,0.912,0.973,0.725,0.023,-0.0788,0.0324,-0.102,0.373,0.935
CCTAGTTGGTCAGGTGGTCACACACCGGATATGA,0.558,0.139,0.26,0.406,-0.0912,0.84,1.18,0.231,0.655,0.0405,0.926,-0.00343,-0.318,1.26,0.174,0.369,0.505,1.18,1.25
ACTTACGGGTCAACGGGGTTATAGCACGCGTATA,6.95,4.81,0.682,5,0.93,6.4,5.83,2.51,4.14,3.04,4.81,1.21,1.3,2.83,5.57,2.28,5.87,0.668,4.47
AGTCAAAGTTCAGCACGAGGTAACGTAAAGCACG,4.45,4.19,1.47,2.23,0.567,4.88,5.1,2.2,4.2,-0.116,2.28,0.538,0.124,1.92,3.35,1.01,3.13,1.12,4.66
ACCAGCAGGCCAAGGGTCACTCAAGATTAGTCCG,2.48,2.71,-0.066,2.55,-0.909,6.25,6.19,4.57,5.83,-0.293,2.57,-0.621,-0.244,2.32,2.95,-0.192,3.93,0.0192,3.37
GGAACGAGCGCAAAGTTGATAGCATCTGTCGACG,-0.856,-0.827,-0.68,-1.1,-1.22,1.51,3.31,0.951,2.9,-0.42,-0.495,-0.634,-1.33,-1.01,-0.773,-0.719,-0.723,-0.818,-0.372
AGAATGAGGTTAAGATTAGGGAAACAGAATACAT,2.33,1.73,0.0443,1.78,-0.185,2.52,2.36,0.986,1.91,2.37,2.53,0.926,1.13,1.38,1.24,0.222,2.11,1.36,1.91
GGTACGAGGGCAAAGTTGATAGCATCTGTCGACG,1.46,1.03,-0.421,0.954,-0.42,5.89,6.23,4.16,6.02,2.41,3.4,0.0227,-1.04,1.2,0.895,0.0381,1.42,-0.085,2.33

# Source: the supplement of paper PMC6555819
